# Reference: the supplement of paper PMC8728848
# Many of the other results were omitted from the sample, so the strongest signals are more common in it than they were.
# How the values were obtained:
# Assay in all cases: glycan array binding signal (z-score within array); higher = stronger binding
# Details in all cases: glycan notation: IUPAC condensed, linker removed
# [1] = biological target: Fuc(a1-2)Gal(b1-3)GalNAc(a1-3)[Fuc(a1-2)]Gal(b1-4)Glc
# Method in brief: (§1)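 Columns mapping to the same glycan were averaged after glycan names were converted to IUPAC-condensed notation. The data come from 3228 arrays in the Consortium for Functional Glycomics database, limited to those with an available protein sequence. Binding is reported as a within-array Z-score averaged across arrays of one protein sequence and across linkers.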
# [2] = biological target: Fuc(a1-2)Gal(b1-3)GalNAc(a1-3)[Fuc(a1-2)]Gal(b1-4)GlcNAc
# Method in brief: as §1
# [3] = biological target: Fuc(a1-2)Gal(b1-3)GlcNAc(b1-2)Man(a1-3)[Fuc(a1-2)Gal(b1-3)GlcNAc(b1-2)Man(a1-6)]Man(b1-4)GlcNAc(b1-4)GlcNAc
# Method in brief: as §1
# Fuc(a1-2)Gal(b1-4)Glc6S = biological target: Fuc(a1-2)Gal(b1-4)Glc6S
# Method in brief: as §1
# [4] = biological target: Fuc(a1-2)Gal(b1-4)GlcNAc(b1-3)Gal(b1-4)GlcNAc(b1-3)Gal(b1-4)GlcNAc
# Method in brief: as §1
# [5] = biological target: Fuc(a1-2)Gal(b1-4)[Fuc(a1-3)]GlcNAc
# Method in brief: as §1
# [6] = biological target: Fuc(a1-2)[Gal(a1-3)]Gal(b1-4)GlcNAc
# Method in brief: as §1
# [7] = biological target: Fuc(a1-2)[Gal(a1-3)]Gal(b1-4)[Fuc(a1-3)]GlcNAc
# Method in brief: as §1
# [8] = biological target: Fuc(a1-2)[GalNAc(b1-3)]Gal
# Method in brief: as §1
# Fuc(b1-3)GlcNAc = biological target: Fuc(b1-3)GlcNAc
# Method in brief: as §1
# [9] = biological target: Gal(a1-3)Gal(b1-4)[Fuc(a1-3)]GlcNAc
# Method in brief: as §1
# [10] = biological target: Gal(a1-4)Gal(b1-3)GlcNAc(b1-2)Man(a1-3)[Gal(a1-4)Gal(b1-3)GlcNAc(b1-2)Man(a1-6)]Man(b1-4)GlcNAc(b1-4)GlcNAc
# Method in brief: as §1
# Gal(a1-4)GlcNAc = biological target: Gal(a1-4)GlcNAc
# Method in brief: as §1
# [11] = biological target: Gal(b1-3)GalNAc(b1-3)Gal(a1-4)Gal(b1-4)Glc
# Method in brief: as §1
# [12] = biological target: Gal(b1-3)GlcNAc(b1-3)Gal(b1-4)Glc
# Method in brief: as §1
# [13] = biological target: Gal(b1-3)GlcNAc(b1-3)Gal(b1-4)GlcNAc(b1-6)[Gal(b1-3)GlcNAc(b1-3)]Gal(b1-4)Glc
# Method in brief: as §1
# [14] = biological target: Gal(b1-3)GlcNAc(b1-3)GalNAc
# Method in brief: as §1
# [15] = biological target: Gal(b1-3)[Fuc(a1-4)]GlcNAc(b1-2)Man(a1-3)[Gal(b1-3)[Fuc(a1-4)]GlcNAc(b1-2)Man(a1-6)]Man(b1-4)GlcNAc(b1-4)GlcNAc
# Method in brief: as §1
# [16] = biological target: Gal(b1-4)GlcNAc(b1-3)Gal(b1-4)[Fuc(a1-3)]GlcNAc(b1-3)Gal(b1-4)[Fuc(a1-3)]GlcNAc
# Method in brief: as §1
# [17] = biological target: Gal(b1-4)GlcNAc(b1-3)[GlcNAc(b1-6)]Gal(b1-4)GlcNAc
# Method in brief: as §1
# [18] = biological target: Gal3S(b1-3)[Fuc(a1-4)]GlcNAc
# Method in brief: as §1
# Gal3S(b1-4)Glc = biological target: Gal3S(b1-4)Glc
# Method in brief: as §1
# [19] = biological target: Gal3S(b1-4)[Fuc(a1-3)]Glc
# Method in brief: as §1
# GlcA(b1-3)Gal = biological target: GlcA(b1-3)Gal
# Method in brief: as §1
# [20] = biological target: GlcNAc(a1-4)Gal(b1-4)GlcNAc(b1-3)Gal(b1-4)GlcNAc
# Method in brief: as §1
# [21] = biological target: GlcNAc(a1-4)Gal(b1-4)GlcNAc(b1-3)Gal(b1-4)[Fuc(a1-3)]GlcNAc(b1-3)Gal(b1-4)[Fuc(a1-3)]GlcNAc
# Method in brief: as §1
# GlcNAc(b1-3)Gal(b1-4)Glc = biological target: GlcNAc(b1-3)Gal(b1-4)Glc
# Method in brief: as §1
# [22] = biological target: GlcNAc(b1-3)Gal(b1-4)GlcNAc
# Method in brief: as §1
# [23] = biological target: GlcNAc(b1-3)Gal(b1-4)GlcNAc(b1-3)Gal(b1-4)GlcNAc
# Method in brief: as §1
# [24] = biological target: GlcNAc(b1-4)GlcNAc(b1-4)GlcNAc
# Method in brief: as §1
# [25] = biological target: GlcNAc(b1-4)GlcNAc(b1-4)GlcNAc(b1-4)GlcNAc(b1-4)GlcNAc
# Method in brief: as §1
# [26] = biological target: GlcNAc(b1-4)GlcNAc(b1-4)GlcNAc(b1-4)GlcNAc(b1-4)GlcNAc(b1-4)GlcNAc
# Method in brief: as §1
# [27] = biological target: GlcNAc(b1-4)[GlcNAc(b1-6)]GalNAc
# Method in brief: as §1
# [28] = biological target: Man(a1-3)[Man(a1-6)]Man(b1-4)GlcNAc(b1-4)GlcNAc
# Method in brief: as §1
# [29] = biological target: Neu5Ac(a2-3)Gal(b1-3)GalNAc
# Method in brief: as §1
# [30] = biological target: Neu5Ac(a2-3)Gal(b1-4)[Fuc(a1-3)]GlcNAc
# Method in brief: as §1
# [31] = biological target: Neu5Ac(a2-3)Gal(b1-4)[Fuc(a1-3)]GlcNAc(b1-3)GalNAc
# Method in brief: as §1
# [32] = biological target: Neu5Ac(a2-3)Gal6S(b1-4)[Fuc(a1-3)]GlcNAc
# Method in brief: as §1
# [33] = biological target: Neu5Ac(a2-3)GalNAc(b1-4)GlcNAc
# Method in brief: as §1
# Neu5Ac(a2-6)Gal(b1-4)Glc = biological target: Neu5Ac(a2-6)Gal(b1-4)Glc
# Method in brief: as §1
# [34] = biological target: Neu5Ac(a2-6)GalNAc(b1-4)GlcNAc
# Method in brief: as §1
binder,measurement,setting,value
"Ecp6 (Cladosporium fulvum), B3VBK9 (protein) MQSMILFAAALMGAAVNGFVLPRTDDPDCETKATDCGSTSNIKYTVVKGDTLTSIAKKFKSGICNIVSVNKLANPNLIELGATLIIPENCSNPDNKSCVSTPAEPTETCVPGLPGSYTIVSGDTLTNISQDFNITLDSLIAANTQIENPDAIDVGQIITVPVCPSSQCEAVGTYNIVAGDLFVDLAATYHTTIGQIKALNNNVNPSKLKVGQQIILPQDCKNVTTAVA",glycan array binding signal (z-score),[1],-0.099
same,glycan array binding signal (z-score),[2],-0.099
same,glycan array binding signal (z-score),[3],-0.096
same,glycan array binding signal (z-score),Fuc(a1-2)Gal(b1-4)Glc6S,-0.062
same,glycan array binding signal (z-score),[4],-0.082
same,glycan array binding signal (z-score),[5],-0.078
same,glycan array binding signal (z-score),[6],-0.078
same,glycan array binding signal (z-score),[7],-0.021
same,glycan array binding signal (z-score),[8],-0.077
same,glycan array binding signal (z-score),Fuc(b1-3)GlcNAc,-0.083
same,glycan array binding signal (z-score),[9],-0.102
same,glycan array binding signal (z-score),[10],-0.099
same,glycan array binding signal (z-score),Gal(a1-4)GlcNAc,-0.102
same,glycan array binding signal (z-score),[11],-0.064
same,glycan array binding signal (z-score),[12],-0.076
same,glycan array binding signal (z-score),[13],-0.107
same,glycan array binding signal (z-score),[14],-0.089
same,glycan array binding signal (z-score),[15],-0.039
same,glycan array binding signal (z-score),[16],-0.036
same,glycan array binding signal (z-score),[17],-0.096
same,glycan array binding signal (z-score),[18],-0.074
same,glycan array binding signal (z-score),Gal3S(b1-4)Glc,-0.098
same,glycan array binding signal (z-score),[19],-0.084
same,glycan array binding signal (z-score),GlcA(b1-3)Gal,-0.089
same,glycan array binding signal (z-score),[20],-0.091
same,glycan array binding signal (z-score),[21],-0.002
same,glycan array binding signal (z-score),GlcNAc(b1-3)Gal(b1-4)Glc,-0.094
same,glycan array binding signal (z-score),[22],-0.1
same,glycan array binding signal (z-score),[23],-0.075
same,glycan array binding signal (z-score),[24],10.3
same,glycan array binding signal (z-score),[25],13
same,glycan array binding signal (z-score),[26],10.7
same,glycan array binding signal (z-score),[27],-0.103
same,glycan array binding signal (z-score),[28],-0.085
same,glycan array binding signal (z-score),[29],-0.099
same,glycan array binding signal (z-score),[30],-0.099
same,glycan array binding signal (z-score),[31],-0.004
same,glycan array binding signal (z-score),[32],-0.073
same,glycan array binding signal (z-score),[33],-0.052
same,glycan array binding signal (z-score),Neu5Ac(a2-6)Gal(b1-4)Glc,-0.096
same,glycan array binding signal (z-score),[34],-0.063
